# PubChem BioAssay (NCI)
# The panel holds about 83,000 compounds, 20% with a hit somewhere; the sample as a whole holds those more often.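 Assay: single dose, 48 h. Readout: percent growth (0 = no net growth; negative = cell death). Active: <10.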 A number with no mark means an inactive call. Activity calls are given as the source filed them.
# Tested on: HCC-2998 colon
# Experiment: NCI-60 one-dose screen, 48 h (100 = growth as untreated, 0 = no growth, -100 = all killed)
# Settings: 10 µM unless noted
row,SMILES,growth
1,COc1ccc(C2C3CCc4ccccc4C3=NN2C(=O)c2cc(OC)c(OC)c(OC)c2)cc1O (configuration not stated),110%
2,CCOC(=O)c1ccc(NC(=O)NC2=NCCS2)cc1,45%
3,CC(C)COC(=O)NC(C)(C)C,97%
4,Cn1c(=O)c2[nH]c(Cc3ccc4c(c3)OCO4)nc2n(C)c1=O,109%
5,Nc1nc(N)c2c(n1)NC(c1sc(Cl)nc1Cl)CC(c1ccc3c(c1)OCO3)=N2 (configuration not stated),61.2%
6,Cc1ccccc1N1C(c2ccccc2)=NNC12C=CC(=O)c1c(O)cccc12 (configuration not stated),90.3%
7,Nc1nc(N)c2c(n1)NC(c1sc(Cl)nc1Cl)CC(c1ccccc1)=N2 (configuration not stated),74.3%
8,C=C1NC(=O)C(C(C)CC)NC(=O)C2CSCC(NC(=O)CCC(=O)O)C(=O)NC(Cc3ccccc3)C(=O)NC(C)C(=O)NC(CC(C)CC)C(=O)NC(C(=O)NC(Cc3ccccc3)C(=O)N3CCCC3C(=O)N2)C(C)OC(=O)C(CO)NC(=O)C(C(O)COC)N(C)C(=O)C(C(C)C)NC(=O)C(CC(C)CC)NC1=O (configuration not stated),12.3% [6 µM]
9,C=CC[C@]1(O)CC[C@H]2[C@@H]3CCc4cc(O)ccc4[C@H]3CC[C@@]21C,99.8%
10,COS(=O)(=O)CCN(CCOS(C)(=O)=O)S(C)(=O)=O,98%
11,Cc1nc2ccc(Nc3nc(NCCN4CCOCC4)nc(Nc4ccc(F)cc4)n3)cc2n1Cc1ccccc1,44.5%
12,COC1CC(N)C2OC(c3ccccc3)OCC2O1 (configuration not stated),102%
13,COc1ccc2[nH]cc(C(c3ccc(Cl)cc3)N3CCCC3)c2c1 (configuration not stated),97%
14,CCOP(=O)(O)OP(=O)(O)OCC,104%
15,COc1cccc(/C=N/N=C(N)N)c1,107%
16,COc1ccc(C2CC(c3ccc(Nc4ccnc5cc(Cl)ccc45)cc3)=NN2c2ccccc2)cc1 (configuration not stated),101%
17,CC1=C(O)C(=O)C(c2c(C)cc(C)c(Br)c2C)=C(O)C1=O,63%
18,FC(F)(F)C1=NNC(c2ccc3ccccc3c2)=NN1,118%
19,NC(N)=N/N=C\c1ccc(OCc2ccccc2)cc1,82.3%

row,SMILES,growth
1,COc1ccc(NC(=O)C2c3ccccc3C(=O)N(CC(C)C)C2c2cccs2)cc1 (configuration not stated),93.3%
2,NC(N)=N/N=C\c1cccc(OCc2ccccc2)c1,4.51% (active)
3,CS(=O)(=O)Nc1cc(-c2cc3ncc(C#N)c(Nc4ccc(Oc5ccccc5)c(Cl)c4)c3s2)cnc1Cl,64.5%
4,Cc1ccc(NC(=O)c2nc(S(C)(=O)=O)oc2-c2ccc(F)cc2)cc1Nc1ccc2ncn(C)c(=O)c2c1,99.7%
5,CC(=O)[C@H]1CC[C@H]2[C@@H]3CC[C@H]4CC=CC[C@]4(C)[C@H]3CC[C@]12C,97.2%
6,COc1cccc(NC(=O)[C@H](C(C)C)n2c(=O)[nH]c3ccccc3c2=O)c1,96.3%
7,CC(C)N1CCN(c2ccncc2S(=O)(=O)N2CCN(C)CC2)CC1,106%
8,[O-]/[N+](=C\c1ccccc1)CC1(O)CCCCC1,115%
9,CCc1ccc(-c2ccc(NC3CCCCCC3)nn2)cc1S(N)(=O)=O,102%
10,COC(=O)C(CCC(=O)CCl)N1C(=O)c2ccccc2C1=O (configuration not stated),89.4%
11,CCCCCCCCCCCCCCC(C(=O)OCC)C(=O)OCC,106%
12,O=C(Nc1ccc2[nH]c3ccccc3c2c1)c1ccccc1Cl,64.3%
13,CN(C)c1ccc(/C=C(\C#N)c2nc3ccccc3n2C)cc1,61.3%
14,O=C(CS)OCC(COC(=O)CS)(COC(=O)CS)COC(=O)CS,92.2%
15,C#CC[C@@H]1C[C@]2(C)[C@H]3CC=C4[C@H]5[C@@H](C)[C@H](C)CC[C@]5(C(=O)NCCCCN)CC[C@@]4(C)[C@]3(C)CC[C@H]2C(C)(C)[C@H]1OC(C)=O,30%
16,CC(=O)N1N=C(c2ccc(C)cc2)CC1c1cn(-c2ccccc2)nc1-c1cccc(Nc2ccnc3cc(Cl)ccc23)c1 (configuration not stated),102%
17,CCN(CC)CCC(CNc1ccnc2cc(Cl)ccc12)c1ccc(O)cc1 (configuration not stated),88.9%
18,CNC(=O)c1ccccc1Sc1ccc2c(/C=C/c3ccccn3)n[nH]c2c1,68.9%
